Most compounds without a hit are left out; they make up all but 1.7% or so of the library.
VHR inh abs: inhibitors of human VHR1 phosphatase (DUSP3). P51452. recombinant VHR phosphatase, pNPP absorbance. inhibition, % at 13.3 µM. 290,000 tested, 0.52% active. AID 1654; in the data active = inhibition above about 50%
Target sequence (P51452 whole entry, looked up): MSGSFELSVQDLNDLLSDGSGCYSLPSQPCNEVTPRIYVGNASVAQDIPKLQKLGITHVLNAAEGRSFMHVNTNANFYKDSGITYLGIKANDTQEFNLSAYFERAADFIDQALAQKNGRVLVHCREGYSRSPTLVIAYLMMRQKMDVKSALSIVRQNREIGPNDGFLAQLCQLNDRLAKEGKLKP
PfHsp40 yeast: rescue of PfHsp40-mediated yeast toxicity; S. cerevisiae expressing PfHsp40, growth rescue, ATP luminescence; growth rescue, % at 12.5 µM; 340,000 tested, 0.68% active; in the data active = growth rescue above about 28%, passing the limit was not always enough; inconclusive = no clear call, values can overlap the other calls;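 also: yeast W303a lacking pdr1 and pdr3 grown in galactose medium; growth measured after three days at 30 °C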
SARS 3CLpro inh: SARS-CoV 3CLpro protease inhibition; P0C6X7; recombinant SARS-CoV 3CLpro, quenched FRET peptide cleavage; inhibition, % at 6 µM; 290,000 tested, 0.14% active; AID 1706; in the data active = inhibition above about 12%
BJeLR viability: kills HRASV12-expressing BJeLR cells | BJeLR (HRASV12) viability, CellTiter-Glo ATP luminescence, 48 h | AID 1554 | 300,000 tested, 0.17% active | inhibition, % (test concentration not listed); in the data active = inhibition above about 50%; inconclusive = no clear call, values can overlap the other calls
BH1578 lux ind: inducers of Vibrio cholerae quorum light production without autoinducers. activation, % at 18.7 µM. AID 588436. 350,000 tested, 0.16% active. V. cholerae BH1578 lux reporter, luminescence, 6 h; in the data active = activation mostly above about 9.7%, no sharp cut-off; inconclusive = no clear call, values can overlap the other calls; inactive = mostly below about 3.7%
MazF activator: increases E. coli MazEF RNase cleavage of RNA | P0AE70 | FAM/BHQ RNA-DNA oligo cleavage fluorescence, 5 h | 350,000 tested, 0.32% active | activation, % at 20 µM; in the data active = activation above about 50%
Target sequence (P0AE70 whole entry, looked up): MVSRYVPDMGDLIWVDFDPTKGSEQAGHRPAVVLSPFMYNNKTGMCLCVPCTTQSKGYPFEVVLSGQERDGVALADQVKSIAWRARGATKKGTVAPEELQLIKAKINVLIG
* marks the source's active call; other numbers are inactive results; i = inactive; u = inconclusive; x = no result shown; ! = not confirmed by another sample.

SMILES	VHR inh abs	PfHsp40 yeast	SARS 3CLpro inh	BJeLR viability	BH1578 lux ind	MazF activator
COC(=O)c1cccc2c1-c1ccccc1/C2=N/O	13	331*	0	4	i	5
CCOC(=O)C1(Cc2cccc(Cl)c2)CCCN(C(=O)c2occc2C)C1 (configuration not stated)	24	122*	-1	-5	0	-2
CCCCCCCN1N=C(C)C(C(=O)c2ccccc2)C1=O (configuration not stated)	-10	381*	-2	0	i	10
Cc1cc(/C=C2\NC(=S)N(C)C2=O)ccc1N1CCCC1	40	1	-2	1	0	214*
CCN(CC)c1ccc(C=NCCNS(=O)(=O)c2ccc(C)cc2)cc1	57*	0	-2	4	i	-20
Cc1nc(NCCCn2ccnc2)c2oc3ccccc3c2n1	-8	-1	-2	1	-3	8
CCOC(=O)Cc1csc(NC(=O)CSc2nnc(-c3ccncc3)o2)n1	53*	3	1	-1	0	-2
CCCOc1ccc(F)cc1-c1cc(C(=O)Nc2ccc(C(C)C)cc2)[nH]n1	x	x	x	x	0	x
CCCCC(NC(=O)Cc1c(C)c2cc3c4c(oc3c(C)c2oc1=O)CCCC4)C(=O)O (configuration not stated)	52*	-1	3	2	-2	-3
N=C1CCCN1CC(=O)c1ccc(Br)cc1	28	46*	3	-2	-3	1
CC(C)CCN1CCN(C2CCN(c3ccccc3)CC2)CC1CCO (configuration not stated)	12	0	1	-4	0	-2
COCCCNC(=O)C1CCCN(S(=O)(=O)c2cccc3nsnc23)C1 (configuration not stated)	53*	0	0	3	-1	-1
Cc1c(/C=N/n2cnnc2)c2ccccc2n1CCOc1ccc(Cl)cc1	34	0	2	-7	i	113*
CCCOc1cc(N(CC)CC)ccc1/C=C(/C#N)c1nc2ccc(C)cc2[nH]1	-9	1	-1	-6	i	-504
CCOCC(=O)Nc1nc2ccccc2s1	-1	-1	0	-3	i	0
COc1cccc(OCCNS(=O)(=O)c2ccccc2[N+](=O)[O-])c1	x	0	x	x	1	2
Cc1ccc(C)c(Sc2ccc(NC(=O)CCl)cc2)c1	-1	x	3	1	x	-5
Cc1ccc(NC(=O)Cc2nc(CN(C)CC(=O)Nc3ccc(C)cc3)cs2)cc1	x	-1	x	x	0	3
O=C(NC(NCc1ccccc1)C(Cl)(Cl)Cl)c1cccnc1 (configuration not stated)	6	-1	-2	1	i	3
O=C(NNC(=O)c1cc(Cl)ccc1O)c1ccc(NS(=O)(=O)c2cccs2)cc1	x	351*	x	4	-6	5
COc1ccc(CCN2CC(C(=O)NCc3ccccc3)CCC2=O)cc1 (configuration not stated)	-10	0	-3	1	-1	-1
N#CC1=C(N)Oc2cc(O)ccc2C1c1cccs1 (configuration not stated)	11	0	-3	2	-1	12
CC(=O)NC(c1ccc(F)c(F)c1)c1nc(-c2ccncc2)cs1 (configuration not stated)	x	x	x	x	-1	x
O=C1N=C2SCCN2/C1=C\c1ccc(Cl)cc1	56*	3	-4	5	i	-9
O=C(O)C(Cc1c[nH]c2ccccc12)N1C(=O)c2ccccc2C1=O (configuration not stated)	52*!	0	-2	-7	i	-3
SMILES	VHR inh abs	PfHsp40 yeast	SARS 3CLpro inh	BJeLR viability	BH1578 lux ind	MazF activator
COCCCN1C(=O)C(=O)/C(=C(/O)c2ccccc2)C1c1ccc(N(C)C)cc1 (configuration not stated)	8	0	-1	18	0	0
O=[N+]([O-])c1cc(C(F)(F)F)ccc1NCC1CCCO1 (configuration not stated)	-4	1	4	-16	0	92*
CC(C)=C(NC(=O)c1ccccc1Cl)C(=O)NCCc1nc2ccccc2[nH]1	x	x	x	x	i	7
Cc1ccc(-n2nc3c(c2NC(=O)C(C)(C)C)CSC3)c(C)c1	28	1	3	2	-2	4
C[C@H](CO)N1C[C@H](C)[C@@H](CN(C)S(=O)(=O)c2cccs2)Oc2c(NC(=O)C3CC3)cccc2C1=O	x	-1	x	x	0	10
COCCCNC(=O)Cn1cc(/C=C2\C(=O)NC(=O)N(c3ccccc3F)C2=O)c2ccccc21	10	-1	5	9	i	-503
CC(C)C(=O)Nc1ccc(Oc2ccc3c(c2)C(=O)NC3=O)cc1	28	-1	0	-1	-1	7
CCc1ccc(S(=O)(=O)/N=C2\C=CC(=O)c3ccccc32)cc1	10	x	0	x	x	x
CCCn1c(=O)c(C(=O)NCCc2ccccc2)c(O)c2ccccc21	54*	-1	-2	10	1	-19
CC1CCCN(Cc2c(C(=O)N3CCc4ccccc4C3)nc3ccc(Cl)cn23)C1 (configuration not stated)	-42	55*	4	-13	-5	11
FC(F)(F)c1cccc(N2CCN(C(=S)NC3CCCCC3)CC2)c1	-9	37*	2	2	0	-8
O=c1c(O)c(-c2ccc(O)c(O)c2)oc2cc(O)ccc12	x	3	x	x	0	58*
CCN1/C(=C\C=C\C2=[N+](CC)c3ccccc3C2(C)C)C(C)(C)c2ccccc21	12	121*	-11	88*	-4	i
Cc1ccc(CC2C(=O)N(c3cc(C)ccc3C)C(=O)C2C)cc1 (configuration not stated)	9	1	2	1	-5	-3
Oc1cccc(/C=N/NC(=S)Nc2cccnc2)c1O	0	0	-2	0	i	-2
CC(=O)Nc1ccc(S(=O)(=O)NCCc2ccc3c(c2)OCCO3)cc1	x	x	x	x	0	-9
Cn1nc(C(F)(F)F)cc1-c1ccc(/C=C(\C#N)C(=O)c2ccccc2)s1	10	0	4	2	-1	782*
O=C(Cc1c(C(=O)O)[nH]c2ccc(Cl)cc12)Nc1ccc2c(c1)OCCO2	52*	1	7	3	0	-2
CCOc1ccc(-n2ccc(=O)c(C(=O)O)n2)cc1	2	-1	4	9	i	0
O=C(NCc1ccccc1F)c1ccc(S(=O)(=O)Nc2cccc(C(F)(F)F)c2)cc1	-3	1	1	6	0	-4
CCc1cc(=O)oc2cc(C)cc(OCC(=O)N[C@@H](CSCc3ccccc3)C(=O)O)c12	16	1	4	-4	-1	-18
COc1ccc(/C=C(/NC(=O)c2cccs2)C(=O)NC(C)(C)C)cc1OC	14	0	-1	-6	i	12
CCOc1cccc(CN2CCC(Oc3ccc(C(=O)N4CCCC4)cc3)CC2)c1O	x	x	x	x	i	10
COc1cccc(CN2CCC2(C)C(=O)NCCc2ccccn2)c1OC (configuration not stated)	x	x	x	x	-1	x
S=c1[nH]nc(-c2cc(-c3ccccc3)n[nH]2)n1/N=C/c1cccc(Cl)c1	50*	5	3	2	-1	-25
